Source: PubChem BioAssay
Rows were chosen to be rich in hits. Some 4.2% of all compounds tested hit in one or more screens of this group.
FBA Mtb inh = inhibits M. tuberculosis FBA enzyme; purified M. tuberculosis FBA, fluorescence read-out; inhibition, % at 1 µM; 360,000 tested, 2.3% active; in the data active means inhibition above about 27%;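 further: 0% = vehicle and 100% = reference inhibitor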
Mtb betalactam = beta-lactam sensitization of Mtb H37Rv; inhibition, % at 25 µM; M. tuberculosis H37Rv growth with meropenem, percent inhibition; AID 434955; 330,000 tested, 0.27% active; call rule not given here;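 further: growth measured after seven days incubation then overnight dye step; 0% = bacteria only wells and 100% = bacteria with antibiotic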
RecA intein inh = Mtb RecA intein splicing inhibition; P9WHJ3; cell-free RecA intein splicing, fluorescence; inhibition, % (no concentration beside the values); 290,000 tested, 0.75% active; in the data active means inhibition above about 30%;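 further: 0% = vehicle wells and 100% = reference inhibitor control wells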
Target sequence (P9WHJ3 whole entry, looked up): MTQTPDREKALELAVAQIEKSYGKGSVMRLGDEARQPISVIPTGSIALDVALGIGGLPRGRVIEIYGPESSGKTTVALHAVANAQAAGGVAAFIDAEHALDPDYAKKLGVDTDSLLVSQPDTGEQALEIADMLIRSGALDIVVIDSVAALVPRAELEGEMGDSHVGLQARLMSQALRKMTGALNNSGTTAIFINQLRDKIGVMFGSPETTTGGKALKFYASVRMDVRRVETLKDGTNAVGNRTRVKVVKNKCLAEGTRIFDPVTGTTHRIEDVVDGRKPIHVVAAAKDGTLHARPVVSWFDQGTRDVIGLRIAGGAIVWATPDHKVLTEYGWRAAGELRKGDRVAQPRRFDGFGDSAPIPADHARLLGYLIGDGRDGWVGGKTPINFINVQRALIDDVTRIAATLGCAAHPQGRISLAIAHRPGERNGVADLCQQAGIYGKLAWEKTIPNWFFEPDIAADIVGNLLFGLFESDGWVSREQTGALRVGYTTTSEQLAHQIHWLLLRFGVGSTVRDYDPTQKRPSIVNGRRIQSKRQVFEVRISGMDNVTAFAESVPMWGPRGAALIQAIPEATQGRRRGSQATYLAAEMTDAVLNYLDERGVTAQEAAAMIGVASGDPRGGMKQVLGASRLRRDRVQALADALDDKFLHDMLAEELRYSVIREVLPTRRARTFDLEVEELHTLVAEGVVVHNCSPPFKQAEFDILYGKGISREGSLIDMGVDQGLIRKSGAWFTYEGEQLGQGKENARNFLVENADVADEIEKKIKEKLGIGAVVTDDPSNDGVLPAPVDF
CCHF vOTU inh = blocks the CCHF virus ovarian tumor domain protease; CCHFV vOTU protease, Pep-AMC fluorescence; inhibition, % at 11.5 µM; 370,000 tested, 0.55% active; AID 651958; further: 0% = vehicle wells with enzyme and 100% = no enzyme wells
GDH-TPI counter = counter-screen for M. tuberculosis FBA inhibitors: GDH-TPI coupled enzymes. GDH-TPI coupled enzyme counterscreen, NADH absorbance. inhibition, % at 4.8 µM. 360,000 tested, 1.2% active;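 further: 0% = DMSO wells and 100% = wells lacking the enzyme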
The depositor's hits bear a star; i = inactive; · = no result given; + = active, no number. Unless noted, no stated cut-off is given here; in the data, active means inhibition above about 30%; inactive means the rest.

SMILES	FBA Mtb inh	Mtb betalactam	RecA intein inh	CCHF vOTU inh	GDH-TPI counter
COc1cccc(Oc2ccc(OC)cc2C(=O)O)c1	-1.2	-4.9	0.4	-3.6	-0.7
CCN(CC)Cc1c(O)ccc2cc(-c3nc4ccccc4n3C)c(=O)oc12	+	13.3	i	-372.9	12.1
N#Cc1ccc(Sc2nc3ccccc3[nH]2)cc1C#N	-0.6	-2.9	8.4	-13.0	-1.8
CCOc1ccccc1Oc1c(C)oc2cc(OC(=O)c3ccco3)ccc2c1=O	16.8	4.5	3.9	-21.8	11.7
COc1cc(C(=O)NC2CCCCN(Cc3cccc(Cl)c3)C2=O)cc(OC)c1OC (configuration not stated)	·	·	·	-6.0	·
COc1ccc(/C=N/NC(=O)c2cccc(Br)c2)cc1CN1CCOCC1	-4.4	3.9	2.3	-4.9	11.7
Nc1c(C(=O)Nc2ccccc2)c2nc3ccccc3nc2n1CCCN1CCOCC1	5.4	100.1	-13.3	-13.3	11.7
Cc1ccc(C(=O)N/C(=C\c2ccc(-c3cc(Cl)ccc3Cl)o2)C(=O)NCc2cccnc2)cc1	8.6	92.4	21.2	0.7	40.2*
COc1ccc2nc(N3CCOCC3)cc(C)c2c1	85.2*	7.9	-5.2	-63.6	15.1
CNC(=S)N1N=C(c2cccs2)CC1c1ccc(OC)cc1 (configuration not stated)	2.8	-1.0	1.9	0.6	47.9*
CN(CCCN1CCOCC1)C(=O)c1cc(COc2cccc(C(F)(F)F)c2)on1	0.6	-6.6	-6.5	0.7	1.6
CCOc1ccccc1NC=C1C(=O)OC(C)(C)OC1=O	-1.2	0.8	-1.9	17.1	41.1*
Cc1cccc(OCC(=O)N/N=C/C=C/c2ccco2)c1	0.2	-6.7	1.7	9.6	10.2
Cc1cc2n(c(=O)c1C#N)CCCN2c1ccccc1	4.2	5.1	1.7	8.2	58.2*
COC(=O)c1ccc(OC(=O)CS(=O)c2ccccc2[N+](=O)[O-])cc1 (configuration not stated)	8.3	-0.7	·	-5.6	1.6
CC(=O)NS(=O)(=O)c1ccc(NC(=O)/C=C/c2cn(-c3ccccc3)nc2-c2ccccc2)cc1	-4.4	36.0	0.0	25.2	43.0*
CCNC(=S)N/N=C/c1ccc(C#N)cc1	-5.0	-8.0	-1.1	-1.5	38.8*
O=C(CN1CCN(c2nc(-c3ccccc3)cs2)CC1)Nc1ccc(F)cc1F	·	·	·	9.5	·
C=CCSC1=N/C(=C\c2cccnc2)C(=O)N1c1ccc(OC)cc1	-1.9	4.7	-0.8	7.0	12.5
CC1(C)OC(=O)C(=CNc2cccc(O)c2)C(=O)O1	-1.0	-5.5	-5.2	20.1	35.2*
CCCC[C@@H]1C(=O)N2N=Cc3cc(C)c(C)cc3[C@H]2N2N=Cc3cc(C)c(C)cc3[C@@H]12	·	·	·	25.7	·
COC(=O)c1ccc(-n2c(C)cc(C(=O)CCl)c2C)cc1	7.0	99.6	34.7*	-0.8	0.0
C=CCn1c(O)c(N=NC(=O)CNC(=O)/C=C/c2ccco2)c2ccccc21	-5.9	2.1	3.4	1.1	35.2*
COC(=O)[C@]12C[C@H](CC(=O)NCCc3ccccc3OC)C(=O)N(Cc3cccc4ccccc34)C1=C[C@H](C(C)C)O[C@@H]2C1CC1	·	·	·	13.7	·
CNc1cncc(-c2ccc(C)cc2)n1	197.3*	·	·	-265.5	14.6
SMILES	FBA Mtb inh	Mtb betalactam	RecA intein inh	CCHF vOTU inh	GDH-TPI counter
NC(=S)N=Nc1c(O)[nH]c2c(Cl)cc(Cl)cc12	-3.7	·	·	9.0	37.2*
C[N+](C)(C)c1ccc(/C=N/Nc2nc(Cl)c(C#N)c(Cl)c2Cl)cc1	-4.8	63.0	4.3	6.3	37.5*
COc1cccc(C(=O)N[C@@H](Cc2cccnc2)C(=O)N2CCC[C@H]2C(=O)NC2CCCC2)c1	·	·	·	-7.2	·
S=c1[nH]nc(-c2ccccc2)n1/N=C/C=C/c1ccco1	-2.4	0.8	6.4	16.6	32.6*
CN(C)CC(c1ccc(O)cc1)C1(O)CCCCC1 (configuration not stated)	·	·	·	-9.3	·
O=C(NC1CCCCN(Cc2ccc(Cl)cc2)C1=O)c1ccc(F)cc1 (configuration not stated)	·	·	·	-2.0	·
CCCc1cc(=O)oc2c3c(cc(OCC(=O)N[C@@H](C)C(=O)O)c12)OC(C)(C)CC3	+	5.9	0.0	-192.1	14.0
Cc1c(OCC(=O)N2CCC(C(=O)O)CC2)ccc2c1oc(=O)c1ccccc12	142.0*	-5.7	-1.2	-127.1	10.8
Cn1c2ccccc2c2nnc(SCC(=O)Nc3cccc(O)c3)nc21	0.8	-5.6	-0.8	-4.1	35.0*
COC(=O)C1CN(Cc2cn(Cc3ccc(Cl)cc3)nn2)CCS(=O)(=O)N1Cc1ccc(C)cc1 (configuration not stated)	·	·	·	2.3	·
CSc1ccc(/C=N/NC(=O)c2ccc3nc[nH]c3c2)cc1	2.4	·	·	-1.9	47.8*
O=C(N/N=C/c1ccc(O)cc1)c1ccncc1	3.1	6.5	-2.9	9.4	25.3
COC(=O)[C@]12C[C@H](CC(=O)N3CCC(c4ccccc4)CC3)C(=O)N(CCc3ccc(OC)c(OC)c3)C1=C[C@H](C1CCCC1)O[C@@H]2C	·	·	·	9.4	·
CNc1cncc(-c2cccc(C(=O)NCCN(C)C)c2)n1	121.4*	·	·	-116.7	14.6
Cc1ccc(N/N=C/c2c(C)c(C#N)c(=O)n(C)c2O)cc1C	-3.0	·	-11.2	9.7	31.9*
O=C(Nc1ccc([N+](=O)[O-])cc1)C1C(c2ccccc2)=C1c1ccccc1	2.6	-2.6	-1.5	-2.0	33.3*
O=C(CCN1C(=O)S/C(=C\c2ccccc2)C1=O)N1CCCCC1	-9.8	-5.2	5.5	2.8	10.3
COC(=O)[C@]1(CNC(=O)C(F)(F)F)CC(=O)N(C)[C@@H]1c1ccccc1	·	·	·	-0.6	·
O=C(N/N=C\c1ccc2c(c1)OCO2)c1ccco1	3.8	1.9	0.7	10.9	43.4*
COP(=O)(OC)c1nc(-c2cccc3ccccc23)oc1N1CCCCC1	+	5.5	-19.8	-346.8	9.8
COc1ccc(NC(=S)Nc2ccc3nc(C)c(C)nc3c2)cc1	2.0	-1.6	-11.0	-3.0	11.9
c1nc2nc3c(c(N4CCCC4)n2n1)CCCC3	·	·	·	7.6	·
CN1CCCCC(NC(=O)CSc2ccccc2)C1=O (configuration not stated)	·	·	·	-14.3	·
Cc1coc2cc3oc(=O)c(CCC(=O)NCC(=O)O)c(C)c3cc12	27.6*	-1.2	-4.5	-14.8	13.6
O=C(NCCN1C(=O)C2C3C=CC(C3)C2C1=O)c1cc(Cl)cc(Cl)c1 (configuration not stated)	·	·	·	-7.4	·
COc1ccc(-c2cc(=Nc3ccccc3)c3cc(C)ccc3o2)cc1	+	15.4	13.7	-147.1	-0.8
Nc1ccc(-c2nc3ccc(C(=O)O)cc3s2)cc1	·	8.3	-49.2	-309.4	54.4*
CCc1c(C)c2cc(Cl)c(O)c(CN(C)C)c2oc1=O	·	19.2	-143.9	-317.9	32.2*
CCCc1c(C)c2ccc(OCC(C)=O)cc2oc1=O	124.1*	51.1	1.7	-36.6	3.9
